Out of some 340,000 compounds screened, about 8,500 (2.5%) were called active. This excerpt belongs to a sample that is enriched for actives. Unmarked numbers belong to inactive results.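 The calls were made as follows: active = melting temperature shift of at least 10% of the positive control shift, at one fixed dose; inactive = the rest.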

This test concerns Glutamate receptor ionotropic, NMDA 3A (GRIN3A) ligand-binding domain. As to the kind of experiment: binders of NR3A ligand-binding domain, primary screen, biophysical, differential scanning fluorimetry, uHTS (AID 1259313). Conditions: NR3A LBD differential scanning fluorimetry, at 25 µM, hits give high values, 0% = protein alone, 100% = glycine-bound protein. A general note: In DSF a fluorescence change marks the thermal transition of the protein.
Consider `Cc1cc(=O)oc2c1ccc1ccccc12`, for which the Tm shift relative to glycine control is 0.49%.
With `CN(C)C(=O)CCC(=O)N1CCCCC1C(=O)Nc1ccc(Oc2ccccc2F)cc1` (stereo unspecified), the Tm shift relative to glycine control is -0.77%.
The value for `Cc1ccc(-c2csc(-c3c[nH]c4ccccc34)n2)cc1` was 25.6% (active); that for `CCOC(=O)C1=C(CN2CCCCCC2)NC(=O)NC1c1cccc([N+](=O)[O-])c1` (stereo unspecified) was 0.15%; that for `COc1cc(S(=O)(=O)N2CCN(C(=O)C3CC3)CC2)ccc1NC(C)=O` was 1.2%.
The value for `COc1cccc(Cn2cc(/C=N/NC(=O)c3cc(O)cc(O)c3)c3ccccc32)c1` was 15.4% (active); that for `COc1cccc(C=CC(=O)C=CC=Cc2ccccc2)c1` was -1.98%; that for `Cc1ccc2cc(C)c(N3CCC(C)CC3)nc2c1` was 3.71%.
Regarding `COc1ccc(CCNC(=O)CCCCCNC(=O)N2CCn3c2nc2ccccc23)cc1OC`, the Tm shift relative to glycine control was -1.29%.
In the case of `COc1ccc(C(C(=O)NCC2CCCO2)N(C(=O)Cn2nnc3ccccc32)c2ccc(NC(C)=O)cc2)cc1OC` (stereo unspecified), the Tm shift relative to glycine control is 1.93%.
Consider `O=C(Nc1ccc2c(c1)CCC2)c1cccc(S(=O)(=O)N2CCN(c3ccc(F)cc3)CC2)c1`, for which the Tm shift relative to glycine control was 2.49%.
With `COC(=O)C1=C(C)N(Cc2ccccc2)C(=NCCCOC(C)C)N[C@H]1c1ccccc1`, the Tm shift relative to glycine control was -2.6%.
For `O=C(Cn1cc(C(=O)c2cccs2)c2ccccc21)NCc1cccs1`, the Tm shift relative to glycine control is -6.3%.
On to `O=C(Nc1ccc(N2CCOCC2)cc1)c1ccc(-c2ccccc2[N+](=O)[O-])o1`, for which the Tm shift relative to glycine control was -2.01%.
The result for `Cc1ccc(C(=O)Nc2nc3ccc(Cl)cc3s2)o1` reads 11.1% (active); that for `Cc1cccc2nc(CNc3ccc(F)cc3)cn12`, -1.65%; that for `CCOC(=O)c1oc2c(CN3CCN(C)CC3)c(O)ccc2c(=O)c1-c1ccc(Br)cc1`, -3.94%.
The value for `CC1CC(C)CN(CCC(=O)Nc2ccc3c(c2)CCC3)C1` (stereo unspecified) was 2.54%.
The value for `CCN(CC(=O)Nc1ccc(S(=O)(=O)N2CCCC2)cc1)CC(=O)Nc1cccc(OC)c1` was 0.48%; that for `O=C(Cc1c[nH]c2ccccc12)N/N=C/c1cccc(F)c1` was -4.78%.
In the case of `N#Cc1ccccc1NC(=O)c1cccc(COc2ccc(Cl)cc2Cl)c1`, the Tm shift relative to glycine control is 7.12%.
In the case of `CCOC(=O)C[C@H]1c2ccc(C(F)(F)F)cc2S(=O)(=O)N1c1ccccc1`, the Tm shift relative to glycine control was -5.05%.
`O=C(Nc1ccccc1F)c1cc(S(=O)(=O)N2CCCCC2)cs1`: the Tm shift relative to glycine control is -1.16%.
The result for `Cc1ccc(C(=O)NC2CCCC(C)C2C)cc1S(=O)(=O)N1CCCCC1` (stereo unspecified) reads 20.8% (active).
Consider `O=C(CCN1C(=O)C2CCCCC2C1=O)Nc1ccc(OC(F)F)cc1` (stereo unspecified), for which the Tm shift relative to glycine control is 2.89%.
Consider `COc1ccc2nc(Nc3nc(-c4cc5ccccc5oc4=O)cs3)sc2c1`, for which the Tm shift relative to glycine control is 24.7% (active).
Take `Cc1cccc(NC(=O)CCN2CC(C)CC(C)C2)c1` (stereo unspecified): the Tm shift relative to glycine control is -0.71%.
The value for `O=C(c1ccccc1)C(Cn1cncn1)C(Sc1ccccc1)c1ccccc1` (stereo unspecified) was 0.35%.
As to `O=C(CSc1ccc(-c2ccco2)nn1)Nc1cccc(F)c1`, the Tm shift relative to glycine control is -2.4%.
With `CCN(CC)CCNCc1ccc(OCc2ccc(Cl)nc2)c(OC)c1`, the Tm shift relative to glycine control is 8.95%.
As for `O=C1NC(Nc2nc3ccccc3s2)(C(F)(F)F)C(=O)N1C1CCCCC1` (stereo unspecified), the Tm shift relative to glycine control was 13.7% (active).
Regarding `COc1ccc(C(=O)Nc2cccc(NC(=O)c3ccc(OC)cc3OC)n2)c(OC)c1`, the Tm shift relative to glycine control was 3.62%.
The value for `Cc1cc(C)c(-c2csc(NC(=O)CCCc3nc4ccccc4c(=O)[nH]3)n2)c(C)c1` was -5.38%.
On to `Cc1ccc(CNC(=O)[C@@H](NC(=O)Cc2ccccc2)C(C)C)cc1`, for which the Tm shift relative to glycine control is -6.13%.
The value for `COc1cc(C(=O)N2C(=O)c3cccc(N)c3C2=O)cc(OC)c1OC` was -1.08%.
The result for `Cc1c(NC(=S)NC(=O)CCc2ccccc2)c(=O)n(-c2ccccc2)n1C` reads -3.07%; that for `COc1ccc(C(=O)Nc2sc(C)c(C)c2CN2CCOCC2)cc1`, -2.24%.
Regarding `CCOC(=O)c1ccc(NC(=O)CNC(=O)c2ccco2)cc1`, the Tm shift relative to glycine control was -0.36%.
The result for `CN(NC(=O)c1ccccc1F)c1nc(C(F)(F)F)nc2ccccc12` reads 0.16%; that for `NC(=S)c1ccc(C(N)=S)o1`, 9.83%; that for `Nc1nc(SCc2ccc([N+](=O)[O-])cc2)c2ncn(C3OC(CO)C(O)C3O)c2n1` (stereo unspecified), 1.21%.
On to `O=C(Nc1ccc2c(c1)OCO2)c1sc2cc(Cl)ccc2c1Cl`, for which the Tm shift relative to glycine control is 2.38%.
On to `Cc1ccc(-n2nc3ccc(NC(=O)/C=C/c4ccco4)cc3n2)cc1C`, for which the Tm shift relative to glycine control was 32.1% (active).
Turning to `CCCCCCCCCCOC(=O)Cn1c(COc2ccc(C)cc2)[n+](C)c2ccccc21`, the Tm shift relative to glycine control was -408%.
With `CC(C)C[C@H](NC(=O)N1CCn2c1nc1ccccc12)C(=O)NC1CC1`, the Tm shift relative to glycine control was -0.74%.
With `COc1cc(/C=C2\Oc3ccc(C#Cc4ccc(O)cc4)cc3C2=O)cc(OC)c1`, the Tm shift relative to glycine control was 16.2% (active).
For `O=C(c1cc(-c2cccc(O)c2)on1)N1CCc2ccccc2C1`, the Tm shift relative to glycine control was -13.5%.
The result for `O=C(CCC(=O)N1CCN(S(=O)(=O)c2ccc(Cl)cc2)CC1)NCc1cccc(C(F)(F)F)c1` reads -1.09%.
For the compound `Clc1cc(-c2ccc(/C=N/n3cnnc3)o2)ccc1Br`, the Tm shift relative to glycine control is -26.7%.
The result for `Cc1ccc(S(=O)(=O)NC2(C(F)(F)F)NC(=O)N(CCc3ccccc3)C2=O)cc1` (stereo unspecified) reads -0.75%; that for `COc1cccc(N(Cc2nnc3n2CCCCC3)C(=O)Nc2ccccc2F)c1`, 0.08%.
The result for `O=C(NC(=S)Nc1ccc(NC(=O)c2cccs2)cc1)c1ccc([N+](=O)[O-])cc1` reads 24.7% (active); that for `CCOCCCNC(=O)C(=O)NCCCOCC`, -0.68%.
The result for `COc1cc2[nH]c(=S)n(Cc3ccc(C)o3)c(=O)c2cc1OC` reads 13.2% (active); that for `Cc1scc(C(=O)NNC(=S)NCC(C)C)c1C`, -0.09%; that for `COc1ccc(CCNC(=O)NS(=O)(=O)c2ccc(C)cc2)cc1OC`, -2.28%.
Take `COc1cccc(CNC(=O)c2nnn(CC(=O)Nc3cc(Cl)ccc3C)c2N)c1`: the Tm shift relative to glycine control is 2.58%.
The value for `CSc1ncccc1C(=O)Nc1ccc(C)cn1` was 0.09%; that for `Cc1ccc(-n2ncc(C(=O)NC3CC3)c2C2CCN(C(=O)OC(C)(C)C)CC2)c(C)c1` was 13.4% (active); that for `CCOc1ccc(NC(=O)CCCCCN2C(=O)[C@@H]3Cc4ccccc4CN3C2=O)cc1` was -0.91%.
`Cc1nc2cc(C(F)(F)F)ccc2n1CCNc1nc(-c2cc(Cl)c(N)c(Cl)c2)cs1`: the Tm shift relative to glycine control is -2.53%.
With `O=[N+]([O-])c1cc(Br)c(O)c(/C=N/Nc2nc3ccccc3s2)c1`, the Tm shift relative to glycine control was 24.4% (active).
The value for `COc1cc(C(=S)NC2CCCCC2)ccc1O` was -5.68%; that for `Cc1cc(NC(C)C)n2c(nc3ccccc32)c1C#N` was 0.92%.
The result for `COCC(C)n1c(SCC(=O)NC2CCCCC2C)nc2ccccc2c1=O` (stereo unspecified) reads -0.26%.
Regarding `COc1ccc(N2CCN(C(=O)[C@@H](NC(=O)c3cc(OC)cc(OC)c3)C(C)C)CC2)cc1`, the Tm shift relative to glycine control is -0.58%.
As to `NC(=O)Cc1ccc2sc(-c3ccccc3)nc2c1`, the Tm shift relative to glycine control was -2.6%.
For the compound `CN(C)CCCNC(=S)NCc1ccc(Cl)cc1`, the Tm shift relative to glycine control is 2.67%.
For the compound `COc1cc(NC(=O)c2[nH]cnc2C(N)=O)cc(C(=O)Nc2cccc(C(F)(F)F)c2)c1`, the Tm shift relative to glycine control was 14.8% (active).
As for `CC(C)(Oc1ccc(C2CC2(Cl)Cl)cc1)C(=O)O` (stereo unspecified), the Tm shift relative to glycine control is -0.77%.
The result for `O=C(CCc1ccc(S(=O)(=O)N2CCOCC2)cc1)OCC(=O)c1ccc(Br)cc1` reads -0.17%.
Regarding `CCCn1nc(C(=O)Nc2ccc3nc(C)sc3c2)c2ccccc2c1=O`, the Tm shift relative to glycine control was -1.69%.
For `COc1ccc(CNC(=O)C2CCN(S(=O)(=O)c3ccc(SC)cc3)CC2)cc1`, the Tm shift relative to glycine control is 1%.
`CC1=NCCN1S(=O)(=O)c1cccc([N+](=O)[O-])c1`: the Tm shift relative to glycine control was 0.43%.
Consider `CN(C)/C=C(/C(=O)c1ccc(Cl)c(Cl)c1)c1nnnn1-c1ccccc1`, for which the Tm shift relative to glycine control is -0.1%.
For the compound `O=C(COC(=O)c1ccccc1Cl)NC1CCCCCCC1`, the Tm shift relative to glycine control was 1.11%.
`Cc1ccc(S(=O)(=O)N(C)c2ccc(OCC(=O)OCC(=O)N(CC#N)c3ccccc3)cc2)cc1`: the Tm shift relative to glycine control is 2.35%.
With `Fc1c(F)c(C(F)(F)F)c(F)c(F)c1N1CCN(c2ccc3nnc(C(F)(F)F)n3n2)CC1`, the Tm shift relative to glycine control was 33.4% (active).
For the compound `COC(=O)c1ccc(NC(=O)c2ccccc2NS(=O)(=O)c2ccccc2)cc1`, the Tm shift relative to glycine control is 2.17%.
The result for `O=c1c(-c2ccc3c(c2)OCCO3)c(C(F)(F)F)oc2cc(O)cc(O)c12` reads 6.01%.
In the case of `Cc1c(CN2CCCC(C(=O)c3cccc(Cl)c3)C2)c(=O)n(-c2ccccc2)n1C` (stereo unspecified), the Tm shift relative to glycine control is -0.59%.
Consider `Cc1ccc(N(C(=O)C(F)(F)F)C(C(=O)NC2CCCCC2)c2ccncc2)cc1C` (stereo unspecified), for which the Tm shift relative to glycine control was -1.17%.
The value for `Cc1nc(/N=C(\N)NC(=O)NC2CCCCC2)nc2ccccc12` was -0.41%; that for `CCCc1nc(SCC(=O)Nc2ccc(S(=O)(=O)N(C)C)cc2)c2ccccc2n1` was 17.5% (active); that for `NS(=O)(=O)c1ccc(NC(=S)N2CCCC2)cc1` was -6.36%.
In the case of `O=C(CO/N=C/c1ccc(OC(F)F)cc1)NCc1ccc(F)cc1`, the Tm shift relative to glycine control was -0.25%.
As to `Cc1cccc(NC(=O)Nc2cccc(Oc3c(F)c(F)c(F)c(F)c3F)c2)c1`, the Tm shift relative to glycine control is 29.1% (active).
The value for `Cc1cccc(NC(=O)NC(=S)NC(=O)c2ccccc2)c1` was 20.6% (active); that for `COC(=O)Nc1ncc(CN2C(=O)c3ccccc3C2=O)s1` was 13.7% (active); that for `COc1cc(NC(=O)c2cc([N+](=O)[O-])ccc2Br)ccc1NC(=O)c1ccco1` was -2.17%.
For `CCOn1c(=O)c(=O)n(O)c2ccccc21`, the Tm shift relative to glycine control is 6.16%.

Source of the values: PubChem BioAssay AID1259313 (Sanford-Burnham Center for Chemical Genomics, 2017).
